Reference: PubChem BioAssay (Tox21)
Records with an inconclusive call do not appear. The source made the active and inactive calls. The call rests on the fitted dose curve; in most records, active means well fitted cell-killing curve with a large enough effect in the repeat runs; inconclusive means weak or mixed curves, or effect the other way; inactive means flat fitted curve, though single readings scatter.

Assay: qHTS RealTime-Glo MT Cell Viability Assay in HEK293 cells - 8 hour (AID 1224887); further: top concentration of the series differs between compounds; nearly all actives have a fitted effect of over 50% in size
Details: RealTime-Glo luminescence; series mostly up to 76.8 µM
Excerpt: U.S. Tox21 Program National Center for Advancing Translational Sciences [NCATS] NIH Chemical Genomics Center [NCGC] U.S. Environmental Protection Agency [EPA] National Institutes of Environmental Health Sciences [NIEHS] National Toxicology Program [NTP] U.S. Food and Drug Administration [FDA] Tox21 Assay Overview: Measure of cell viability is critical in the cell-base assay. Analysis of cell viability is necessary for the characterization of cell responses to cytotoxic drugs and environmental stress. A RealTime-Glo MT Cell Viability Assay to monitor cell viability in real time of continues cell culture during 40 hours of compound treatment was used to screen Tox21 10K library compounds in Hek293 cells. The RealTime-Glo MT Cell Viability Assay is a nonlytic, homogeneous, bioluminescent method to measure cell viability in real time using a simple, plate-based method. The assay involves adding NanoLuc luciferase and a cell-permeant prosubstrate to cells in culture. Viable cells reduce the proprietary prosubstrate to generate a substrate for NanoLuc luciferase. This substrate diffuses from cells into the surrounding culture medium, where it is rapidly used by the NanoLuc Enzyme to produce a luminescent signal. The signal correlates with the number of viable cells, making the assay well suited for cytotoxicity studies.
Tox21 Assay Protocol Summary: The mixture of Hek293 cell suspension and reagents were dispensed at 600cells/6 ul/well in 1536-well tissue culture treated black solid bottom plates using a Multidrop dispenser. After the assay plates were incubated at a 37 C/5% CO2 incubator for 5 hours, 23 nL of compounds dissolved in DMSO, positive and negative controls was transferred to the assay plate by a pintool work station. The plates were incubated at 37 C for 40 hours. The luminescence intensity were measured at 0h, 8h, 16h, 24h, 32h and 40h time points using ViewLux plate reader during compound treatment.

SMILES	outcome
O=S(=O)(O)CC(O)CCl (stereo not given)	inactive
CCCCCCCCCCCC(C)=O	inactive
O=C(O)CCC(=O)Nc1ccc(S(=O)(=O)Nc2nccs2)cc1	inactive
CCCCCC(CC)OC(=O)CCCOc1ccc(Cl)cc1Cl (stereo not given)	inactive
CCCC(=O)CC	inactive
CC(O)CCCCn1c(=O)c2c(ncn2C)n(C)c1=O (stereo not given)	inactive
CCCCC(CC)COC(=O)CC#N (stereo not given)	inactive
CC(=O)Nc1ccc(OCCOCCOc2ccc(NC(C)=O)cc2)cc1	inactive
CC(=O)OC1CCC(C(C)(C)C)CC1 (stereo not given)	inactive
Nc1cc(S(=O)(=O)O)ccc1O	inactive
CCC(C)c1nccnc1OC (stereo not given)	inactive
CCCCCCC(=O)c1ccccc1	inactive
O=C[C@@H](O)[C@H](O)[C@H](O)CO	inactive
O=Cc1ccc(C(=O)O)cc1	inactive
O=C1c2ccccc2C(=O)N1CO	inactive
N#Cc1cc(NC(=O)C(=O)O)c(Cl)c(NC(=O)C(=O)O)c1	inactive
Cc1cc2c(cc1CC(=O)c1sccc1S(=O)(=O)Nc1onc(C)c1Cl)OCO2	inactive
CN(C)CCc1c[nH]c2ccc(C[C@H]3COC(=O)N3)cc12	inactive
CC/C=C\CCCCCCCCCCOC(C)=O	inactive
N=C(N)N	inactive

SMILES	outcome
O=C(O)COc1ccc2ccccc2c1	inactive
CC(=O)Nc1ccc(S(=O)(=O)Nc2cc(C)on2)cc1	inactive
O=C(O)Cc1ccccc1Oc1ccc(Cl)cc1Cl	inactive
CC(C)(O)c1ccc(C(C)(C)O)cc1	inactive
CCCCC(CC)CCC(CC(C)C)OS(=O)(=O)O (stereo not given)	inactive
CC/C=C/CCCCCCCCCCOC(C)=O	inactive
CCOC(=O)c1ccc(N(C)C)cc1	inactive
CC(C)(C)C(=O)CCc1ccc(Cl)cc1	inactive
CC(C)C(C)C	inactive
Cc1cc(O)c(Cl)cc1C	inactive
CSC(=O)c1cccc2nnsc12	inactive
CCN(CC)CC	inactive
CCCCOCCCC	inactive
Cc1cc(N)no1	inactive
Cc1ccc(Br)cc1	inactive
CCC(C)SSC(C)CC (stereo not given)	inactive
CCN1CCN(C(=O)N[C@@H](C(=O)N[C@@H]2C(=O)N3[C@@H]2SC(C)(C)[C@H]3C(=O)O)c2ccccc2)C(=O)C1=O	inactive
NS(=O)(=O)c1cc2c(cc1C(F)(F)F)NCNS2(=O)=O	inactive
COc1cnc(NS(=O)(=O)c2ccc(N)cc2)nc1	inactive
CCCC(C)C(O)CC (stereo not given)	inactive
